The text below walks through data of PubChem BioAssay (NCATS).

In one assay the test system is MCC-13. Description: qHTS assay to identify novel small-molecules to repurpose for Merkel cell carcinoma treatment (AID 1296009). Also: nearly all actives have a fitted effect of over 60% in size. Particulars: MCC and control cell lines, CellTiter-Glo viability, 72 h; series mostly up to 46 µM. The essentials: (§1)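 Cells exposed to NPC (8-point) and MIPE (11-point) compound dilutions for 72 hr at 37 degree celsius; viability read by CellTiter-Glo luminescence, normalized to no-cell and DMSO in-plate controls.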
(qHTS replaces the single test concentration by a dilution series.)

A further assay concerns MCC-26. The assay is described as above. Conditions: MCC and control cell lines, CellTiter-Glo viability, 72 h; series mostly up to 46 µM. The essentials: as §1
For orientation: In ATP-based viability assays light output follows the ATP content of the culture.

The subject of another assay is MKL-2. The description is as above. Conditions: MCC and control cell lines, CellTiter-Glo viability, 72 h; series mostly up to 46 µM. In outline: as §1
Another assay has as its system C33A. Description: Primary qHTS to identify gynecologic anti-cancer compounds using libraries of approved drugs and bioactive compounds (AID 1345084). Also: nearly all actives have a fitted effect of over 55% in size. Particulars: Gynecologic cancer cell panel viability, ATPlite luminescence, 48 h; series mostly up to 57.5 µM. In outline:
(§2)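 Cells, 1,000 per well, plated 16 h, then exposed 48 h at 37 C to compounds. Viability by ATPlite luminescence after 15 min at room temperature.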

The next assay deals with CAOV3. Described as above. Conditions: Gynecologic cancer cell panel viability, ATPlite luminescence, 48 h; series mostly up to 57.5 µM. The essentials:
as §2

The subject of another assay is CASKI. The description is as above. Particulars: Gynecologic cancer cell panel viability, ATPlite luminescence, 48 h; series mostly up to 57.5 µM. The essentials: as §2
The subject of a further assay is Es-2. The description is as above. Particulars: Gynecologic cancer cell panel viability, ATPlite luminescence, 48 h; series mostly up to 57.5 µM. In outline: as §2
Another assay concerns HeLa. The description is as above. Conditions: Gynecologic cancer cell panel viability, ATPlite luminescence, 48 h; series mostly up to 57.5 µM. The essentials: as §2
For a further assay, the system named is Hek293T. Described as above. Conditions: Gynecologic cancer cell panel viability, ATPlite luminescence, 48 h, control line for the selectivity index; series mostly up to 57.5 µM. In outline:
as §2

The next assay deals with JEG-3. The description is as above. Conditions: Gynecologic cancer cell panel viability, ATPlite luminescence, 48 h; series mostly up to 57.5 µM. The essentials:
as §2

In a further assay the test system is OV90. The description is as above. Particulars: Gynecologic cancer cell panel viability, ATPlite luminescence, 48 h; series mostly up to 57.5 µM. In outline: as §2
The subject of another assay is PA-1. The assay is described as above. Conditions: Gynecologic cancer cell panel viability, ATPlite luminescence, 48 h; series mostly up to 57.5 µM. The essentials:
as §2

For the next assay, the system named is SKOV3. Described as above. Particulars: Gynecologic cancer cell panel viability, ATPlite luminescence, 48 h; series mostly up to 57.5 µM. In outline: as §2
A further assay relates to Tov-21-G. Described as above. Particulars: Gynecologic cancer cell panel viability, ATPlite luminescence, 48 h; series mostly up to 57.5 µM. In outline: as §2
Another assay has as its system Tov112D. The assay is described as above. Particulars: Gynecologic cancer cell panel viability, ATPlite luminescence, 48 h; series mostly up to 57.5 µM. In outline: as §2
Assay [1] in a line: Drug repurposing screens with cells derived from glioblastoma tumor samples (AID 1345199). Also: nearly all actives have a fitted effect of over 40% in size. Conditions: GBM patient neurospheres viability, ATP luminescence, 48 h. The essentials: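 Four patient lines of CD133+ GBM neurospheres were screened at several concentrations; hits were retested in those lines plus three slower-growing GBM lines, using 48-hour treatment and ATP-based viability.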

A further assay relates to NIH3T3. Description: qHTS assay to identify novel small-molecules to repurpose for Merkel cell carcinoma treatment (AID 1296009). Also: nearly all actives have a fitted effect of over 60% in size. Conditions: MCC and control cell lines, CellTiter-Glo viability, 72 h; at 44.8 µM (top of the series) unless noted. In outline:
as §1

For the next assay, the system named is UISO. The assay is described as above. Particulars: MCC and control cell lines, CellTiter-Glo viability, 72 h; series mostly up to 46 µM. The essentials:
as §1

For the next assay, the system named is WaGa. The description is as above. Conditions: MCC and control cell lines, CellTiter-Glo viability, 72 h; series mostly up to 46 µM. The essentials: as §1
Another assay relates to MKL-1. Described as above. Particulars: MCC and control cell lines, CellTiter-Glo viability, 72 h; series mostly up to 46 µM. The essentials:
as §1

Where [2] appears, read: at 45.9 µM (top of the series), tumour line B.
Setting [3] is: at 45.9 µM (top of the series), tumour line D.
[4] abbreviates: at 91.6 µM (top of the series), tumour line B.
Where [5] appears, read: at 91.6 µM (top of the series), tumour line D.
Where [6] appears, read: at 46 µM (top of the series), tumour line A.

Where “and” joins values, the source holds several entries; their conditions need not be identical. Equal entries are not always repeated. Results filed as inconclusive are left out. A structure can be active in one record and inactive in another. A number with no mark means an inactive call. Calls of active or inactive are those of the source. Calls follow the shape of the dose curve; as a rule, active = well fitted curve in the direction sought with a large enough effect; inconclusive = small, poorly fitted or top-dose-only effect, or another doubt; inactive = no such curve, though single readings can be large; an effect the other way counts as inactive or inconclusive.
% is scaled to controls: 0 for no effect and ±100 for the full control effect; potency is read from the fitted curve at half-maximal effect.

`COP(=S)(OC)SCN1C(=O)c2ccccc2C1=O`: the call in the assay on MCC-13, in the assay with CAOV3, in the assay with CASKI, with Hek293T, in the assay on JEG-3 and in the assay on SKOV3 was inactive. Further, the Potency result in the assay with MCC-26, in the assay on C33A, in the assay with Es-2, with HeLa, in the assay with OV90 and in the assay with PA-1 was “inactive” throughout. For the same molecule, the Potency entry with Tov-21-G and in the assay with Tov112D was “inactive” each time. Moreover, the Potency in the assay on MKL-2 was 11.9 µM (active). For the same molecule, the activity, negative = cell killing in assay [1] (setting [2]) was -19.8%; in assay [1] (setting [3]) it was -8.89%.

In the case of `COc1ccc2c3c1O[C@H]1[C@H](O)CC[C@H]4[C@@H](C2)N(C)CC[C@@]341`, the result in the assay on MCC-13, in the assay on CAOV3, with CASKI, in the assay with Hek293T, in the assay on JEG-3 and in the assay with SKOV3 was inactive. Further, the Potency result in the assay on MCC-26, in the assay with MKL-2, in the assay with UISO, in the assay with WaGa, in the assay with C33A and in the assay with Es-2 was “inactive” in each case. The Potency result in the assay with HeLa, with OV90, with PA-1, in the assay with Tov-21-G and in the assay on Tov112D was “inactive” throughout. Further, the outcome in the assay with NIH3T3 is “inactive [at 92 µM]”. In addition, the activity, negative = cell killing in assay [1] (setting [4]) was -15.1%; in assay [1] (setting [5]), -10.3%.

For `CN1C(=O)CC(=O)N(c2ccccc2)c2cc(Cl)ccc21`, the values for the activity, negative = cell killing in [1] (setting [2]), in assay [1] (setting [3]) and in [1] (setting [6]) were -10.8%, -2.22% and -21.5%, respectively.

In the case of `CC(C)[C@H]1C(=O)N2CCC[C@H]2[C@]2(O)O[C@](NC(=O)[C@@H]3C[C@@H]4c5cccc6[nH]cc(c56)C[C@H]4N(C)C3)(C(C)C)C(=O)N12`, the activity, negative = cell killing in assay [1] (setting [2]) was -21%. The Potency in assay [1] (tumour line A) is 7.08 µM (active).

Consider `O=C(O)/C=C\C(=O)O`, for which the activity, negative = cell killing in assay [1] (setting [2]) was 0.272%; in assay [1] (setting [3]) it was -6.85%; in assay [1] (setting [6]), -28.3%; in [1] (at 46.1 µM (top of the series), tumour line C), 3.02%.

`Cc1nnc2n1-c1ccc(Cl)cc1C(c1ccccc1Cl)=NC2`: the activity, negative = cell killing in assay [1] (setting [2]) was -10.7%; in assay [1] (setting [3]) it was -8.42%; in assay [1] (setting [6]) it was -36.4%.

As for `CN=C1CN(O)C(c2ccccc2)=c2cc(Cl)ccc2=N1`, the activity, negative = cell killing was -15.1% and 1.01% in assay [1] (setting [2]); -14.7% and -15.6% in [1] (setting [3]). Moreover, the Potency in assay [1] (tumour line A) is 11.2 µM (active).

Take `C[C@]12CCC(=O)C=C1CC[C@@H]1[C@@H]2CC[C@@]2(C)[C@H]1CC[C@]2(C)O`: the molecule was classed as inactive in the assay with MCC-13, with CAOV3, with CASKI, in the assay with Hek293T and with JEG-3. Besides, the Potency result in the assay on MCC-26, in the assay on MKL-1, with C33A, in the assay on Es-2, in the assay with OV90 and in the assay with PA-1 was “inactive” each time. For the same molecule, the Potency result in the assay on Tov-21-G and in the assay with Tov112D was “inactive” each time. Besides, the Potency is 22.4 µM (active) in the assay on HeLa; 12.6 µM (active) and 20 µM (active) in [1] (tumour line A). For the same molecule, the activity, negative = cell killing is -4.4% and -14.4% in assay [1] (setting [2]); -24.9% and -19.8% in assay [1] (setting [3]).

Take `C[C@]1(O)CC[C@H]2[C@@H]3CCC4=CC(=O)CC[C@]4(C)[C@@]3(F)[C@@H](O)C[C@@]21C`: the results for the activity, negative = cell killing in assay [1] (setting [2]) and in assay [1] (setting [3]) were -7.52% and -21.3%, respectively. Besides, in assay [1] (tumour line A), the Potency is 35.5 µM (active).

In the case of `CCCCCN(C)CCC(O)(P(=O)(O)O)P(=O)(O)O`, the activity, negative = cell killing in assay [1] (setting [2]) was -6.41%; in [1] (setting [3]) it was -6.48%; in assay [1] (setting [6]) it was -14.8%.

On to `O=C1Nc2ccc(Cl)cc2C(c2ccccc2)=NC1O` (stereo not given), for which the activity, negative = cell killing is -7.13% in [1] (setting [2]), -25.5% in assay [1] (setting [3]), -11.1% in [1] (setting [4]) and -11.5% in [1] (setting [5]). In addition, the Potency in assay [1] (tumour line A) is 39.8 µM (active).

Take `COc1ccc2c(c1)C13CCCC[C@@H]1C(C2)N(C)CC3` (stereo not given in full): the activity, negative = cell killing in [1] (setting [2]) is -6.27%; in [1] (setting [3]), -5.01%. Also, in [1] (tumour line A), the Potency was 35.5 µM (active).

Take `CN1C[C@H](C(=O)N[C@]2(C)O[C@@]3(O)[C@@H]4CCCN4C(=O)[C@H](Cc4ccccc4)N3C2=O)C=C2c3cccc4[nH]cc(c34)C[C@H]21`: in [1] (setting [2]), the activity, negative = cell killing is -13.4%. Further, in assay [1] (tumour line A), the Potency was 14.1 µM (active).
